Shown are actives, neighbours in structure and some others; about 3.2% of the full set was active somewhere.
LASV entry inh: Lassa virus entry inhibition; Lassa virus pseudotype entry inhibition, cell reporter; Potency, µM (doses to about 37.9 µM), usual class: inhibitors; hit rate 1.2% among 300,000; AID 540256; calls by dose curve; tested in HEK293 cells; further: nearly all actives have a fitted effect of over 50% in size
FMDV inh: antivirals against foot and mouth disease virus | hit rate 1.2% among 410,000 | Potency, µM (titrated, usually from 57.9 µM), hits mostly inhibitors | FMDV antiviral cell-based qHTS; calls by dose curve; tested in HEK293T cells; further: read-out not given here; nearly all actives have a fitted effect of over 45% in size
VACV Venus inh: vaccinia inhibition (Venus reporter); Vaccinia virus Venus reporter expression, fluorescence; Potency, µM (top dose mostly 36.5 µM), hits mostly inhibitors; hit rate 0.46% among 330,000; AID 720580; calls by dose curve; tested in A549 cells; further: nearly all actives have a fitted effect of over 30% in size
MARV entry inh: blocks Marburg virus binding to or entry into cells; Potency, µM (titrated, usually from 37.8 µM), hits mostly inhibitors; Marburg virus pseudotyped entry inhibition, cell reporter; hit rate 1.8% among 300,000; calls by dose curve; tested in HEK293 cells
Vaccinia mCherry: inhibitors of vaccinia virus infection (mCherry reporter signal); Vaccinia virus mCherry reporter infection, fluorescence; Potency, µM (highest dose often 36.5 µM), most hits filed as inhibitors; hit rate 0.63% among 310,000; AID 720579; calls by dose curve; tested in A549 cells; further: nearly all actives have a fitted effect of over 35% in size
Each line names hits and unclear results; the compound was inactive in the other large screens.

COc1ccc(NC(=O)COC(=O)C(NC(=O)c2ccc(C)cc2)C(C)C)cn1 (configuration not stated)	none
CCC(=O)N1CCN(c2ccnc3cc(Cl)ccc23)CC1	none
CC(NCC1(N2CCOCC2)CCCCC1)C(=O)Nc1ccc(Cl)cc1Cl (configuration not stated)	Vaccinia mCherry inconclusive
COc1cc(C2c3c(oc4ccccc4c3=O)C(=O)N2Cc2ccc(C)cc2)ccc1O (configuration not stated)	none (no result: MARV entry inh)
CC(C)CNC(=O)c1coc(=O)c(Br)c1	LASV entry inh 16.4µM, FMDV inh inconclusive, MARV entry inh inconclusive (no result: VACV Venus inh, Vaccinia mCherry)
C#CCNC(=O)[C@H]1C=C(OC)C(=O)C[C@H](c2ccccc2)[C@H]1C	none (no result: LASV entry inh, FMDV inh, VACV Venus inh, Vaccinia mCherry)
OC(CN1CCC(Cc2ccc(F)cc2)CC1)c1ccc(Cl)cc1 (configuration not stated)	LASV entry inh inconclusive, MARV entry inh 7.1µM (no result: VACV Venus inh, Vaccinia mCherry)
C/C(=N\NC(=O)C1COc2ccccc2O1)c1ccccn1 (configuration not stated)	LASV entry inh 11µM, VACV Venus inh inconclusive, MARV entry inh inconclusive, Vaccinia mCherry 4.5µM
CCn1cc(C(=O)NCc2ccc(Cl)cc2)c(=O)c2cc(S(=O)(=O)N(C)C)ccc21	LASV entry inh inconclusive, MARV entry inh inconclusive, Vaccinia mCherry inconclusive
CCCCCOc1ccc2oc(=O)c3c(c2c1)CCCN3C(=O)CN1CCCC(C(=O)OCC)C1 (configuration not stated)	LASV entry inh 9.2µM, FMDV inh inconclusive, VACV Venus inh inconclusive, MARV entry inh inconclusive, Vaccinia mCherry inconclusive
CCC1NC(=O)c2cccnc2-n2c1nc1ccc(OC)cc1c2=O (configuration not stated)	none (no result: LASV entry inh, MARV entry inh)
COC(=O)C1=C(c2ccc(-c3ccccc3)c(F)c2)C[C@@H]2CC[C@H]1N2C(=O)N1CCCC1	VACV Venus inh inconclusive, Vaccinia mCherry 22µM (no result: LASV entry inh, MARV entry inh)
O=C(NCCc1ccc(Cl)cc1)C1CCCO1 (configuration not stated)	none
O=C(c1csnn1)N1CCC2(CC1)CCN(c1ccccn1)CC2	none (no result: LASV entry inh, VACV Venus inh, MARV entry inh, Vaccinia mCherry)
CCOc1ccc(OCc2ccc(C(=O)NN=Cc3ccc[nH]3)cc2)cc1	LASV entry inh inconclusive, VACV Venus inh inconclusive, MARV entry inh 0.28µM, Vaccinia mCherry inconclusive
CCC(Sc1nc2ccncc2[nH]1)C(=O)Nc1cc(Cl)ccc1C (configuration not stated)	none
CC[C@@H](C)[C@H]1O[C@]2(CC[C@H]1C)C[C@@H]1C[C@@H](CC=C(C)[C@@H](O[C@H]3C[C@H](OC)[C@@H](O[C@H]4C[C@H](OC)[C@@H](O)[C@H](C)O4)[C@H](C)O3)[C@@H](C)C=CC=C3CO[C@@H]4[C@H](O)C(C)=C[C@@H](C(=O)O1)[C@]34O)O2	LASV entry inh 2.6µM, MARV entry inh 10µM (no result: FMDV inh, VACV Venus inh, Vaccinia mCherry)
COc1ccc(NC(=O)Cn2c(=O)c3cccn3c3ccccc32)cc1	none (no result: MARV entry inh)
O=C(NC(=C(Cl)Cl)S(=O)(=O)c1ccc(Cl)cc1)c1ccccc1	FMDV inh 28.2µM (no result: LASV entry inh, VACV Venus inh, MARV entry inh, Vaccinia mCherry)
CSc1ccc(CN2CCC(C(=O)NCc3ccc(C)cc3)CC2)cc1	LASV entry inh inconclusive, MARV entry inh 16.4µM (no result: VACV Venus inh, Vaccinia mCherry)
N#CCCN1CCN(C(=S)c2ccc(-c3ccc(Cl)c(Cl)c3)o2)CC1	LASV entry inh 20µM, VACV Venus inh inconclusive, MARV entry inh 14.1µM (no result: Vaccinia mCherry)
CN(C(=O)c1cnn(-c2nccc(-c3ccccc3C(F)(F)F)n2)c1C1CC1)C1CCOC1 (configuration not stated)	none (no result: LASV entry inh, MARV entry inh)
COCCN(C)C(=O)c1cnn(-c2ncc3c(n2)-c2ccccc2CC3)c1C	none (no result: LASV entry inh, MARV entry inh)
COc1ccccc1NC(=O)COc1ccc(Br)cc1CNC1CCCC1	MARV entry inh 5.6µM (no result: LASV entry inh)
Cc1cccc(N2CN=c3s/c(=C/c4ccncc4)c(=O)n3C2)c1	none (no result: LASV entry inh, FMDV inh, VACV Venus inh, Vaccinia mCherry)
Cc1cc2c(nc1C)CCCN2CC(O)CN1CCN(C)CC1 (configuration not stated)	none (no result: LASV entry inh, FMDV inh, VACV Venus inh, Vaccinia mCherry)
COc1ccc(CCC(=O)NCc2ccc3c(c2)CCN3C(=O)c2ccc(Cl)cc2)cc1	LASV entry inh inconclusive (no result: MARV entry inh)
O=C(NC1=NC2CCCCC2N1)c1ccccc1 (configuration not stated)	LASV entry inh inconclusive, FMDV inh 12.6µM, MARV entry inh inconclusive
CCCCn1c(=N)n(CCCOc2ccc(F)cc2)c2ccccc21	LASV entry inh inconclusive, FMDV inh inconclusive, VACV Venus inh inconclusive, MARV entry inh 10µM, Vaccinia mCherry inconclusive
NS(=O)(=O)c1ccc(N/N=C/c2cn(-c3ccccc3)nc2-c2cccs2)c([N+](=O)[O-])c1	LASV entry inh inconclusive, FMDV inh inconclusive, MARV entry inh 10µM
C/C(N)=C(/C#N)C(=O)CSc1nnc(COc2ccccc2Cl)o1	VACV Venus inh inconclusive, Vaccinia mCherry 7.9µM
c1ccc(CN2CCN(c3nc(NCc4ccco4)c4ccccc4n3)CC2)cc1	LASV entry inh 13µM, FMDV inh 32µM, VACV Venus inh inconclusive, MARV entry inh inconclusive, Vaccinia mCherry inconclusive
Cc1cc(C)nc(Nc2ccccc2Br)n1	none
CNc1ccc(/C=C/c2ccccc2)cc1	none (no result: LASV entry inh, FMDV inh, MARV entry inh)
COC(=O)C1=C(C(=O)OC)[C@@H]2Nc3ccccc3[C@@]23C[C@@H](C(=O)OC)N(C(=O)NC2CCCC2)C3=N1	none (no result: LASV entry inh, FMDV inh, VACV Venus inh, Vaccinia mCherry)
Cc1ccc(OCC(O)Cn2c(=N)n(Cc3ccccc3)c3ccccc32)cc1 (configuration not stated)	LASV entry inh inconclusive, VACV Venus inh 14µM, MARV entry inh inconclusive, Vaccinia mCherry 11µM
